Tb PGK inh = blocks T. brucei phosphoglycerate kinase | AID 602233 | PGK/GAPDH coupled, Kinase-Glo luminescence, 60 min | 0.043% of 380,000 active | Potency, µM (highest dose often 57.5 µM), for the others: at the top dose activity change, negative = inhibition, actives largely listed as inhibitors | P07378; also: % is scaled to controls: 0 for no effect and ±100 for the full control effect; nearly all actives have a fitted effect of over 60% in size
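Luminescent ATP detection (Kinase-Glo Plus) follows a 60-minute room-temperature incubation, with wells lacking PGK as controls. Buffer: 100 mM TEA (pH 7.6), 5 mM MgCl2, 0.01% Tween-20. Coupling enzyme GAPDH (100 nM final) supplies unstable 1,3-BPG in-well.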
GLS inhibitor = glutaminase GLS (human) inhibition; GLS enzymatic activity, qHTS titration; O94925; 0.21% of 410,000 active; Potency, µM (series often up to 45.5 µM), for the others: at the top dose activity change, negative = inhibition, usual class: inhibitors; also: % is scaled to controls: 0 for no effect and ±100 for the full control effect
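Enzyme dispensed in phosphate buffer (45 mM, pH 8.2, 0.02% Tween-20), compounds pinned in, then 1 mM L-glutamine solution and the glutamate oxidase–HRP–Amplex Red mix added; fluorescence read immediately and again after 30 min at room temperature.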
Tb PFK inh-1 = T. brucei PFK enzyme inhibition; O15648; T. brucei PFK, ADP-Glo luminescence; Potency, µM (doses to about 57.5 µM), for inactives: at the highest dose activity, negative = inhibition, usual class: inhibitors; 0.17% of 330,000 active; AID 485367;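 also: 0% = uninhibited 1x PFK enzyme wells and -100% = no-enzyme wells; nearly all actives have a fitted effect of over 60% in size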
Target sequence (O15648 whole entry, looked up): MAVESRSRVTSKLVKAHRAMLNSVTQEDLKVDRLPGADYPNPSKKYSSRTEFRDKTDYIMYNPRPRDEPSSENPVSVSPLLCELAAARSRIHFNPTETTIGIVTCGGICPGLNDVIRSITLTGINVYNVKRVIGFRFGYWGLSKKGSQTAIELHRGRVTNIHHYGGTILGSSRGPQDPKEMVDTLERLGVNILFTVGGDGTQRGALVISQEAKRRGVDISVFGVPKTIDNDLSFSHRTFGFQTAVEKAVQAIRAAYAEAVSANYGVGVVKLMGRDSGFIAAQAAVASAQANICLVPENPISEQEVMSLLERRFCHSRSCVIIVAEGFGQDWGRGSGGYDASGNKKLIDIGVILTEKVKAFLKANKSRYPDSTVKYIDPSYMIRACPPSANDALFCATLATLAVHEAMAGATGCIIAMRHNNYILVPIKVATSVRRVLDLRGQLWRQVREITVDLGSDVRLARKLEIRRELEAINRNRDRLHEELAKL
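Activity is normalized to no-enzyme wells (full inhibition) and 1.25 nM enzyme wells (no inhibition). Reaction: 0.5 mM F6P, 0.1 mM ATP, 45 min RT, ADP-Glo luminescence; concentration-response curves fitted and classed by quality.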
VDR inhibitor = vitamin D3 receptor (human) inhibition; P11473; Potency, µM, without a hit: max response, negative = inhibition, actives largely listed as inhibitors; VDR-SRC2-3 peptide fluorescence polarization, 2 h; AID 504847; 0.93% of 400,000 active; also: % is scaled to controls: 0 for no effect and ±100 for the full control effect
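Measured by FP: displacement of SRC2-3 coactivator peptide from VDR by library compounds, following a two-hour ambient incubation.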
Pin1 inh = human Pin1 inhibition; Potency, µM (top dose mostly 115 µM), for the others: top-dose activity, negative = inhibition, hits mostly inhibitors; AID 504891; Q13526; 0.009% of 390,000 active; Pin1 FP peptide displacement, HiFluor488, 10 min; active = well fitted inhibition curve with a large enough effect in the polarisation, with a control signal flat, not every such curve was filed as active; inconclusive = small, poorly fitted or top-dose-only effect, or effect the other way, or a change in a side signal; inactive = no such curve, though single readings can be large or run the other way; the % refers to the polarisation; also: % is scaled to controls: 0 for no effect and ±100 for the full control effect
Target sequence (Q13526 whole entry, looked up): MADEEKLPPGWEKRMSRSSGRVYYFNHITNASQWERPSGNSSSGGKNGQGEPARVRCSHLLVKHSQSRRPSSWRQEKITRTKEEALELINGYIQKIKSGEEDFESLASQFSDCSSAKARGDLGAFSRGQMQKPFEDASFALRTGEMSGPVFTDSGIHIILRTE
TbPFK ATP = orthogonal confirmation of T. brucei phosphofructokinase inhibitors; Tb PFK enzyme, ATP depletion, Kinase-Glo Plus luminescence; shares compounds with Tb PFK inh-1; Potency, µM (highest dose often 57.5 µM), for inactives: at the top dose inhibition; 47% of 1,100 active; calls by dose curve; also: nearly all actives have a fitted effect of over 60% in size
Tb PFK inh-2 = T. brucei PFK enzyme inhibition, hit validation | AID 504637 | purified T. brucei PFK, ADP-Glo luminescence, 45 min | 41% of 1,100 active | Potency, µM (titrated, usually from 57.5 µM), for the others: top-dose activity change, negative = inhibition, actives largely listed as inhibitors | shares compounds with Tb PFK inh-1;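 also: plate controls were full PFK enzyme control for no effect and no enzyme control for full effect; nearly all actives have a fitted effect of over 60% in size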
Starred values were filed as active, the others as inactive; i = inactive; ? = inconclusive; nt = not tested or not shown; [ ] = dose if it differs, or a comment. Rows were chosen to be rich in hits. Some 1.1% of all compounds tested hit in one or more screens of this group. Unless noted, calls follow the shape of the dose curve; as a rule, active = well fitted curve in the direction sought with a large enough effect; inconclusive = small, poorly fitted or top-dose-only effect, or another doubt; inactive = no such curve, though single readings can be large; an effect the other way counts as inactive or inconclusive. Potency is read from the fitted curve at half-maximal effect.

SMILES	Tb PGK inh	GLS inhibitor	Tb PFK inh-1	VDR inhibitor	Pin1 inh	TbPFK ATP	Tb PFK inh-2
CC(CS(=O)(=O)c1ccc2c(c1)NC(=O)CS2)C(=O)NCc1ccccc1Cl (stereo not given)	7.9µM*	11µM*	13µM*	6%	?	1.7µM*	1.9µM*
CC[C@H](OC(C)=O)C(C[C@H](C)NC)(c1ccccc1)c1ccccc1	nt	5%[99.4 µM]	nt	nt	nt	nt	nt
Oc1cc(-n2cccn2)c(O)cc1-n1cccn1	-3%	?	19µM*	6%	-4%	?	?
CC(C)CN1CC2(CCN(C(=O)c3ccncc3)CC2)C1	nt	nt	nt	-1%	nt	nt	nt
CCOC(=O)c1c(-c2ccco2)csc1NC(=O)COC(=O)c1cnccn1	-6%	6%	6.7µM*	-9%	?	24µM*	-27%
CC/C(=N/Nc1cccc(Cl)c1)c1cnnc(SC)n1	0%	7%	?	-9%	9%	?	?
COc1cc(CN2CCN(C(=O)Cc3ccccc3)CC2)cc(OC)c1OC	-2%	3%	0%	2%	5%	nt	nt
CC(NCc1ccccc1Cl)C(O)c1ccccc1 (stereo not given)	-8%	-1%	-6%	1%	-11%	nt	nt
COCCn1c(C)cc(C(=O)COC(=O)c2cc3c(s2)CCC3)c1C	-22%	-17%	?	0%	nt	?	-25%
NC(=O)Nc1ccc(Cl)cc1	i	2%	21µM*	-1%	-13%	24µM*	30µM*
O=C(COC(=O)/C=C/c1ccco1)Nc1ncc(C(F)(F)F)cc1Cl	13µM*	-2%	17µM*	-6%	?	11µM*	13µM*
O=C(NCc1cccc(Cl)c1)c1ccc2c(c1)OCO2	-2%	1%	?	-12%	0%	24µM*	30µM*
O=C(O)[C@@H](c1ccccc1)N1Cc2ccccc2C1=O	-4%	-1%	?	-16%	1%	?	?
Clc1ccc(C[n+]2cc(-c3ccccc3)n3c2CCC3)cc1Cl	4%	22%	?	-2%	-6%	6.7µM*	11µM*
Nc1nn2cc(-c3ccccc3)nc2c2ccccc12	-11%	1%	?	-17%	1%	0%	?
CC(C)c1ccc(NC(=O)CSc2nnc(OC(=O)N(C)C)n2C2CC2)cc1	-1%	-1%	-4%	5%	1%	nt	nt
Cc1cccc(NC(=O)Cn2cc(C(=O)c3ccccc3)c3ccccc32)c1C	-6%	1%	nt	-1%	?	nt	nt
CCOc1ccc(CN(CCc2ccc3c(c2)OCO3)Cc2cc(OC)ccc2O)cc1	-8%	9%	nt	4%	-4%	nt	nt
C=CCNc1nc(C(=O)OCC(=O)c2ccccc2)cs1	5%	20%	8.5µM*	24%	14%	7%	-8%
CC(C)(C)NC[C@H](O)c1ccc(O)cc1Cl	nt	-6%	nt	nt	nt	nt	nt
Oc1c(Br)cc(Br)cc1CN1CCN(Cc2ccccc2)CC1	-9%	62%	5%	-5%	-1%	nt	nt
C=C1C2C[C@]3(C4CC5[C@@]6(C)CC[C@H](O)[C@@]5(C3CC2=O)C4[N+]([O-])(CC)C6)[C@@H]1O (stereo not given in full)	nt	nt	nt	3%	nt	nt	nt
CCOc1ccc(C(=O)OCC(=O)NCc2ccco2)cc1OCC	-10%	0%	?	-4%	4%	?	-15%
Cc1cc(NS(=O)(=O)c2ccc(NC(=O)Cc3ccc([N+](=O)[O-])cc3)cc2)nc(C)n1	-11%	-6%	8.5µM*	17%	-7%	3.8µM*	6µM*
Cc1cc(-c2nc3c4c5c(sc4[nH]c(=O)n3n2)CCC5)c(C)o1	-23%	152%	?	-22%	?	16%	-9%
SMILES	Tb PGK inh	GLS inhibitor	Tb PFK inh-1	VDR inhibitor	Pin1 inh	TbPFK ATP	Tb PFK inh-2
Clc1cncc(N2CCNCC2)n1	nt	nt	nt	1%	nt	nt	nt
O=C(Nc1ncc(Cc2cccc(Cl)c2)s1)C1CCCO1 (stereo not given)	6%	16%	?	-2%	-4%	17µM*	?
Oc1ccc(C2C[C@H]3CC[C@@H]2C3)cc1O (stereo not given in full)	3%	?	?	-13%	4%	12µM*	13µM*
CCn1c2ccccc2c2cc(NC(=O)CSc3nnc(C4CC4)n3Cc3ccco3)ccc21	6%	14%	?	-13%	8%	?	-28%
O=[N+]([O-])c1ccc(N2CCN(C(=S)c3cccc([N+](=O)[O-])c3)CC2)cc1	2%	?	19µM*	?	5%	9.5µM*	24µM*
O=C(CCc1ccccc1)NNC(=O)c1ccc(NC(=O)c2ccccc2)cc1	-13%	-8%	?	0%	39%	?	?
C=CCN=C=S	nt	-12%	nt	4%	nt	nt	nt
O=c1ccc2c(-c3ccccc3)c3ccc(O)cc3oc-2c1	-13%	-29%	12µM*	?	?	13%	-10%
Cc1cc(SCc2ccc(Cl)c(Cl)c2)nc(=O)[nH]1	-5%	2%	?	-1%	6%	12µM*	24µM*
Cc1ccccc1CN1C(=O)C(C)N=C(c2ccccc2)c2ccccc21 (stereo not given)	i	1%	nt	1%	0%	nt	nt
CC(C)N1CCOC(c2ccc(O)c(O)c2)C1 (stereo not given)	nt	25%	nt	nt	nt	nt	nt
Oc1ccc(C(=S)N2CCN(Cc3ccccc3)CC2)cc1	6%	18%	?	50µM*	4%	9.5µM*	19µM*
COc1cccc(CNc2ccc(F)c([N+](=O)[O-])c2)c1O	3%	-19%	?	-4%	-2%	19µM*	30µM*
CCc1ccc(-n2nc(C)c3c2NC(=O)CSC3c2ccc(OC)cc2OC)cc1 (stereo not given)	nt	-3%	nt	10%	3%	nt	nt
CC(=O)CSc1nnc(Cc2ccc([N+](=O)[O-])cc2)o1	-5%	1%	?	-8%	1%	?	-25%
CC1C(=O)OC2O[C@]3(C)CC[C@H]4C(C)CCC1[C@]24OO3 (stereo not given in full)	nt	nt	nt	-10%	nt	nt	nt
O=C1/C(=C/c2ccco2)SC(=S)N1c1cccnc1	?	11%	?	-18%	nt	4.3µM*	7.6µM*
CC(C)(O)C1O[C@H]2CC[C@@]3(C)[C@@](O)(CC[C@H]4Cc5c([nH]c6ccccc56)[C@@]43C)C2=CC1=O (stereo not given in full)	nt	nt	nt	-10%	nt	nt	nt
COc1ccc(S(=O)(=O)N(C)C[C@H]2OCCCC[C@@H](C)Oc3ccc(N(C)C)cc3C(=O)N([C@H](C)CO)C[C@@H]2C)cc1	-3%	33%	nt	nt	nt	nt	nt
Cc1ccc(C)c(OCC(=O)N2CCN(Cc3ccc4c(c3)OCO4)CC2)c1	i	-12%	2%	-12%	-15%	nt	nt
O=P1(c2ccccc2)Nc2ccccc2N1c1ccccc1 (stereo not given)	1%	-2%	nt	3%	29%	nt	nt

Screening data deposited in PubChem by National Center for Advancing Translational Sciences (NCATS).
